From PubChem
D3 antag – qHTS of D3 Dopamine Receptor Antagonist: qHTS | 2.5% of 360,000 active | D3R cells, DiscoveRx beta-arrestin luminescence, antagonist mode; active compounds read low | max response, negative = inhibition, % | D(3) dopamine receptor (Homo sapiens), P35462; in the data active = max response below about -50%; inconclusive = no clear call, values can overlap the other calls; also: % is scaled to controls: 0 for no effect and ±100 for the full control effect
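Cells expressing the human receptor were seeded at 1500 cells/well, incubated overnight at 37 degrees C in 5% CO2, then exposed to library compounds with dopamine controls for 90 minutes at 37 degrees C before luminescent detection.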
Giardia kill – Small Molecules that selectively kill Giardia lamblia: qHTS | 0.15% of 340,000 active | Giardia lamblia trophozoite viability | activity change, % at 7.66 µM, hits read low; in the data active = activity change below about -80%; inconclusive = between about -30% and that limit;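 also: parasites exposed to compound for two days anaerobically before the ATP read; % is scaled to controls: 0 for no effect and ±100 for the full control effect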
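Viability, read as ATP luminescence: trophozoites at 100 cells/well, compound added, 48 hrs anaerobic at 37 deg C, then 15-30 min room-temperature development before reading.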
B2AR arrestin – qHTS assay of beta-arrestin-biased ligands of beta2-adrenergic receptor; AID 492947, 2010; beta-arrestin recruitment to beta2AR, cell-based reporter; Beta-2 adrenergic receptor (Homo sapiens), P07550; Potency, µM (highest dose often 46.1 µM), inactives show at the highest dose activation, hits mostly activators; 0.02% of 330,000 active; active = well fitted activation curve with a large enough effect; inconclusive = small, poorly fitted or top-dose-only effect;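 also: potency is read from the fitted curve at half-maximal effect; 0% = DMSO controls and full agonism = EC100 isoproterenol or metaproterenol; nearly all actives have a fitted effect of over 65% in size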
Target sequence (P07550 whole entry, looked up): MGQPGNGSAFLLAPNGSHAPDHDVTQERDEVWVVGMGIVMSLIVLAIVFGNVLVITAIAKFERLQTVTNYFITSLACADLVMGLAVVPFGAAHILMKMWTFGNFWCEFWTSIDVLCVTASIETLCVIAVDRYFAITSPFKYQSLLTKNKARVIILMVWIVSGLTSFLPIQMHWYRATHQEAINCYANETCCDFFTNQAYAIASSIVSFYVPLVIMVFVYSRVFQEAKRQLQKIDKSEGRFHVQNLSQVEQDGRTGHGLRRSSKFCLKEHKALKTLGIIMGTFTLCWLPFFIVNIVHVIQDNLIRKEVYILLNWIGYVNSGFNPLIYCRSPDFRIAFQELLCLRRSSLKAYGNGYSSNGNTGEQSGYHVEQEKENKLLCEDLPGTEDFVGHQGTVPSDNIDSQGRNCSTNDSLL
D3 ag – qHTS of D3 Dopamine Receptor Agonist: qHTS. 0.58% of 410,000 active. max activation, %. D3R DiscoveRx beta-arrestin cells, luminescence, 90 min; in the data active = max activation above about 30%; also: 0% is about no effect
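Cells at 1500/well, incubated overnight, then treated with pinned compounds (dopamine as control) for 90 min at 37 degrees C. DiscoveRx reagent added for 30 - 60 minutes at room temperature; luminescence read.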
* hit, by the source's call; ? = inconclusive; . = not tested or not shown. This is a sample that favours compounds with a hit; in the whole collection about 2.8% have one here.

SMILES	D3 antag	Giardia kill	B2AR arrestin	D3 ag
Cc1ccccc1N1CCN(Cc2c[nH]c3ccccc23)CC1	-86*	-12	0%	-26
O=C(Cn1sc2ccccc2c1=O)Nc1ccc(F)cc1	-78*	.	.	-17
c1cnc(N2CCN(Cc3c[nH]c4ccccc34)CC2)nc1	-51*	0	0%	-7
O=C(Nc1ccc(S(=O)(=O)N2CCCCC2)cc1)c1ccc(CN2CCc3ccccc3C2)cc1	-22	0	0%	-14
O=C(Nc1ccc(S(=O)(=O)N2CCOCC2)cc1)c1ccc([N+](=O)[O-])s1	-28	?	0%	-9
CN1CCN(c2nc3c(=O)[nH]c(N)nc3n2C2OC(CO)C(O)C2O)CC1 (stereo unspecified)	.	13	.	.
CCSc1nc2ccccc2c(OCc2ccccc2Cl)c1C(=O)OC	.	.	.	7
COc1ccc([C@H]2/C=C\CN(C(=O)c3ccccc3)[C@@H](C)C(=O)N2Cc2ccc(F)cc2)cc1	0	0	.	1
O=C(NNc1cc(Cl)cc(Cl)c1)c1sccc1Cl	.	16	.	.
COc1cccc(C(C#N)N2CCCCC2)c1O (stereo unspecified)	-74*	-9	0%	5
COc1ccc(F)cc1-c1cc(NC=O)c2ncc(-c3cccc(C(=O)N(C)C)c3)n2c1	?	.	.	52*
Cc1ccc([N+](=O)[O-])c(OCCN2CCc3ccccc3C2)c1	-60*	-10	-1%	15
C[C@]12CC[C@@H]3c4ccc(O)cc4C[C@@H](CCCCCCCCCS(=O)CCCC(F)(F)C(F)(F)F)[C@H]3[C@@H]1CC[C@@H]2O (stereo partly specified)	.	.	.	4
COc1ccccc1C(C)NCC(=O)Nc1ccccc1C(F)(F)F (stereo unspecified)	-57*	-8	2%	-8
Cc1noc(C)c1CSc1nc2sc(C)c(C)c2c(=O)n1-c1ccccc1	-9	-8	0%	2
C=CCn1c(SCC(=O)N(C)C2CCS(=O)(=O)C2)nnc1-c1ccncc1 (stereo unspecified)	-54*	-11	0%	-2
COc1ccc([N+](=O)[O-])cc1NC(=S)NC(NC(=O)C(c1ccccc1)c1ccccc1)C(Cl)(Cl)Cl (stereo unspecified)	-80*	-21	-1%	-18
COc1cc2c(-c3cc(Br)ccc3O)nc3c(c(C)nn3-c3ccccc3)c2cc1OC	.	.	.	1
CCOC(=O)c1c(C(=O)OCC)c(C)n(N2C(=O)CSC2=S)c1C	-62*	-23	0%	-2
CC1(C)OC[C@@H]2O[C@@]3(C(=O)O)OC(C)(C)O[C@H]3[C@@H]2O1	.	.	.	4
Cc1coc2cc3oc(=O)c(CC(=O)NCCc4ccccc4)c(C)c3cc12	.	.	.	0
O=C(NC(c1ccc(Cl)cc1)c1cnccn1)C1CCN(Cc2cccc(C(F)(F)F)c2)CC1 (stereo unspecified)	?	.	.	-19
S=C(NCCCc1cnc[nH]1)NCCCN(CCc1ccc(Cl)cc1)c1ccc(Br)cn1	.	5	.	.
Cc1ccc(-c2cc(-c3coc4ccccc4c3=O)c3c(n2)-c2ccccc2OC3)cc1	.	.	.	-12
O=C(c1cccnc1)N1CCN(Cc2cccc(Br)c2)CC1	-27	14	0%	-20
SMILES	D3 antag	Giardia kill	B2AR arrestin	D3 ag
Cc1ccc(NS(=O)(=O)c2cc([N+](=O)[O-])ccc2NNC(=S)Nc2cccc(Cl)c2)c(C)c1	-73*	-3	-1%	-4
COc1ccc(Cl)cc1NC(=O)NCCn1c(=O)oc2ccc(C)cc21	.	.	.	-15
CC(C)C1NCCc2c1sc1ccccc21 (stereo unspecified)	-61*	3	.	-28
CC(C)Oc1ccc(C(=O)Nc2nnc(SCC(=O)N3CCOCC3)s2)cc1	3	-95*	0%	1
CCc1ccccc1NC(=O)CN1C(=O)c2ccccc2Sc2ncccc21	.	.	.	-10
CC1(Oc2cccc(F)c2)CCN(Cc2csc3ccccc23)C1 (stereo unspecified)	-106*	.	.	-11
CCCc1ccc(OCC(O)CN2CCN(c3ccccn3)CC2)cc1 (stereo unspecified)	-17	-29	0%	62*
CCc1ccccc1N1CC(c2nc3ccccc3n2CC(C)C)CC1=O (stereo unspecified)	.	.	.	-9
CN1CCN(c2ncccc2S(=O)(=O)N2CCCCC2)CC1	-67*	-11	0%	-15
O=c1[nH]ncc2c3ccccc3n(Cc3ccccc3F)c12	-60*	-17	0%	-9
Cc1cc(C)n(C(C)CC(=O)Nc2cccc(C#N)c2)n1 (stereo unspecified)	.	.	.	-9
